# Values joined by “and” are separate entries in the source; they are usually repeats but may differ in a detail not shown here. Equal values may be shown once. About 83,000 compounds went through this panel and 20% of them were active in at least one assay; those are over-represented in the sample as a whole.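 Activity criterion: percent growth below 10, measured after cells in 96-well plates were exposed to a single compound concentration for 48 hours.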 Values without a mark were called inactive. Active and inactive are the calls of the source.
# Experiments:
# Assay in all cases: NCI-60 one-dose screen, 48 h (100 = growth as untreated, 0 = no growth, -100 = all killed)
# [1] = system: BT-549 breast; settings: 10 µM unless noted
# [2] = system: MDA-MB-435 melanoma; settings: 10 µM unless noted
# [3] = system: SW-620 colon; settings: 10 µM unless noted
# [4] = system: MCF7 breast; settings: 10 µM
# [5] = system: HCT-116 colon; settings: 10 µM unless noted
# [6] = system: HCC-2998 colon; settings: 10 µM unless noted
# [7] = system: KM12 colon; settings: 10 µM unless noted
Compound,growth [1],growth [2],growth [3],growth [4],growth [5],growth [6],growth [7]
C=CCOc1ccc(N=NC(C#N)C#N)cc1,92.1%,88.3%,40.4%,22.6%,46.8%,101%,100%
CC1(C)CC([P+](c2ccccc2)(c2ccccc2)c2ccccc2)=NN1,–,28.2%,47.6%,5.67% (active),16.6%,18.1%,21.7%
O=C1N[C@H]2[C@H](CS[C@H]2CCCCC(=O)N(CCP(c2ccccc2)c2ccccc2)CCP(c2ccccc2)c2ccccc2)N1,96.9%,96.1%,88.7%,20.9%,35.5%,88.9%,59.9%
O=C(O)C1C2CC3C(OC(=O)C31)C2Br (stereo not drawn),99.4% and 93.2%,109% and 95.4%,94.7% and 94.8%,88.7% and 93.8%,94.1% and 101%,88.8% and 96.8%,108% and 106%
CC(=Nc1ccc(N(C)C)cc1)c1ccccc1,58.3%,54.4%,42.6%,20.8%,50%,58.2%,42.6%
O=C(/C=C/C=C/c1ccccc1)c1ccco1,113%,92.8%,62.4%,26.1%,36.3%,114%,86.8%
O=C(/C=C\c1ccccc1)N1c2ccccc2CC1c1c[nH]c2ccccc12 (stereo not drawn),88.6%,83.8%,78.2%,66.2%,23.1%,85.6%,64.4%
C[N+](C)=c1ccc2nc3c(cc(NCCCNc4cc5oc6cc(=[N+](C)C)ccc-6nc5c5ccccc45)c4ccccc43)oc-2c1,61.6%,-82.1% (active),-25.5% (active),-52.4% (active),-36.9% (active),23.7%,17.5%
CC1OC2CC(=O)OC2C2=C1C(=O)c1c(O)cccc1C2=O (stereo not drawn),-98.5% (active),-68% (active),-76.4% (active),-45.2% (active),-97.8% (active),-97.4% (active),24.7%
CC(C)(C)CC(C)(C)c1ccc(OCCSC(=N)N)cc1,104%,20.2%,-12.1% (active),9.08% (active),-12.2% (active),-16% (active),32.8%
Oc1c(Cl)c2ccccc2c2ccccc12,95.8%,-72% (active),111%,98.8%,101%,117%,107%
CCC(c1cccc(O)c1)C(CC)c1cccc(O)c1 (stereo not drawn),66%,-15.9% (active),42%,16.8%,34.4%,67%,36.7%
Oc1c(Cl)cc(Cl)c2cccnc12,53.1% and 40.3%,63.1% and 54.3%,54.9% and 57.5%,50.8% and 29.1%,40.6% and 25.6%,74.6% and 69.2%,54.2% and 52.3%
CNc1ccc(N)cc1,87.6%,96.2%,104%,96.3%,107%,100%,107%
NC1=CC(=O)c2ccccc2C1=O,92.1%,8.66% (active),107%,54.5%,80.8%,90.4%,79.3%
NC(N)=N/N=C/c1ccc([N+](=O)[O-])o1,94.5%,115%,105%,72.4%,89%,88%,82.3%
CCN1/C(=C\c2cc[n+](CC)c3ccccc23)C=Cc2ccccc21,10.8%,-30.7% (active),8.76% (active),8.12% (active),11.9%,23%,1.57% (active)
